The supplement of paper PMC12632987

B1: GBRAPL2_63_7394 (protein)
chain: SAARKVLEALLEHAIIDLETAERLEKALEEAKSEEELRKTLVEALLDMIPELTEEEAEELADMLIELAKKSEELLKEAILALQTLSKEEALAKLKALVAE
B2: GBRAPL2_63_7399 (protein)
chain: SAAKKALEALLEHAILDLDTAERLDKALENEKDEEKLRKALVEAILDINPEATEEEAERMADLLLELAKKSEAALKEAVRALSTMDLPEALAFLEALVAA
B3: GBRAPL2_63_7398 (protein)
chain: MLAKKVLEALLENAILPLDLAEELEKALETLKTEEELRETLVKAILELNPELTEEEAEEIVDLLIELAKKSEELLKEGVRALSTLDNETAKEYLKKLVAE
B4: GBRAPL2_63_7405 (protein)
chain: MTAKKVLEALLRHAILPLDTAERLDEALENEEDEEKLRETLVEAILDIRPELTPEEAEYVAEKLLALAEQSEERLAEAVRALTTLSKEEFLARLDELVAE
B5: GBRAPL2_63_7404 (protein)
chain: SSAEKVLKTLLEYATLDLDTAERLEEALESNASEEELREALVEAIKDIRPDLTEEEAERVADLLIELAKQSEELLKEAVRDLDTLENDEFLKRLEELVAA
B6: GBRAPL2_54_7390 (protein)
chain: LVEVELILIVSGELPEEEIERIEELLKEKTEELLKKHSDKIEKILRFEREREDGVVLISVELLVKEEYKEEVIDELIKIAEEIREESGVEIKSVIAESSD
B7: GBRAPL2_63_7400 (protein)
chain: SAAKKALEALLEHAILDLETAERLEKALEEETDEEKLYEALVEAILDLNPEATREQAEEIADLLIELAKQSEAALKAAVRALSTVPLEEALAFLRAAVAA
B8: GBRAPL2_63_7403 (protein)
chain: SEVEKVLKAILEYATLDLDTAERIDKALESNLSEEELFEVLVETIKDINPELTDEEAEKIAELLIELAKQSEEKLKEAVRKLQTMENEEFIAYLEELVKE
B9: GBRAPL2_63_7395 (protein)
chain: SAAARVLRALLEHAIVDLETAERIEEALATEKSAEALRETLVAALLDMIPELTEEEARELAAALEALARRSPELLREALRALQTLSLEEARARLAALLAA
B10: GBRAPL2_63_7397 (protein)
chain: MTAKKVLEIILREAILDLETAEKLEEALKNEKTEEALREALVEAILDMRPDLTEEEAEEIVDLLLELQKKSEELAREGVRALSTLDNEEALAYLKELVAK
B11: GBRAPL2_63_7396 (protein)
chain: MIAKKVLEILLREAILDLETAEELEKALEEEKTEEELRKALVKAILDLNPDLTEEEAEEIVELLLELAKKSEELARKAVRALSTLDNEEAFAFIKKLVAE
B12: GBRAPL2_63_7392 (protein)
chain: SLLDKVLKLLSRLGPVPLDLAERFEELAEELSDEEELAKAIAEAVQEDNPHIDEERRKILEEAILKALTEDSEIAIKIASAIINGAPMEEIEKLLEELKK
B13: GBRAPL2_63_7402 (protein)
chain: SAVERVLRTLLEHAVLDLDTAERLEKALESNLSDEELFKTLVEAIKDINPELTEEEAERVARLLIALAEQSEALLVEAVRQLSTLENEEFLALLEALVAA
B14: GBRAPL2_63_7401 (protein)
chain: SSVEKVLKTLLEYAVLDLDTAEKIDKALENNESDEELFKTLVEAIKDIRPDLTEEEAEEIAKLLIELAKKSEELLKEAVRKLDTMENEEFIKYLKELVEK
B15: GBRAPL2_63_7391 (protein)
chain: SLADKTAALLSRLGAVPLELAEAWEAAAAALTDVAAFAEAAAAAAAAINPRIDAERQAILEEAIRRALTEDDPLAVEIVSAIINNEPDEEIRALWKKLLA
B16: GBRAPL2_63_7393 (protein)
chain: STWARVLRLILEHATIDLETAERLEAALESNASDEELFATLVEALQDIRPELTPEQARDIAAKLARLAERSEALAAEAVRRLDTMSLEEFLAHLDALVAA

target: GABARAPL2, P60520; test: median log2 fold change of GCK-ALFA target abundance (FLAG IP / Myc IP barcode read proportion) (log2 ratio); each designed protein is fused to an ALFA-tag nanobody in HEK293 cells to bring the named protein to FLAG-tagged glucokinase (GCK); Myc marks an untargeted standard; higher = target protein stabilised (more abundant); settings: target protein: 3xFLAG-MCP-GCK-ALFA reporter; HEK293 landing pad (RPLP)
Outline: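 The readout is target abundance, the per-binder median log2 ratio of FLAG to Myc barcode read proportions. It came from HEK293 landing-pad cells carrying a recombined ALFA-nanobody-fused binder library, induced with 2 μg mL^−1 doxycycline and transfected with a plasmid for a FLAG-tagged target and a Myc-tagged standard. After 48 h, lysates were immunoprecipitated with anti-FLAG and anti-Myc, and circular RNA barcodes were reverse transcribed, amplified and sequenced. Each barcode needed a proportion of at least 10^−7 in both replicates and each binder at least 3 barcodes per replicate, a pseudocount of 10^−6 was added, and the replicates were pooled.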

Chain of GABARAPL2, P60520 (P60520 whole entry, the tested form may be a part): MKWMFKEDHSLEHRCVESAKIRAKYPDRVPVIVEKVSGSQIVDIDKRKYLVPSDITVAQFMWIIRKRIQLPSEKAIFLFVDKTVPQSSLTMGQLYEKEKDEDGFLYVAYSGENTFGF

| Binder | median log2 fold change |
| --- | --- |
| B1 | 0.071 |
| B2 | -0.0717 |
| B3 | 0.0619 |
| B4 | -0.247 |
| B5 | 0.0151 |
| B6 | -0.0228 |
| B7 | -0.0605 |
| B8 | -0.012 |
| B9 | 0.00583 |
| B10 | 0.0233 |
| B11 | 0.0814 |
| B12 | 0.0699 |
| B13 | 0.0388 |
| B14 | 0.131 |
| B15 | 0.206 |
| B16 | 0.216 |
